Measurements taken from PubChem BioAssay AID504339 (National Center for Advancing Translational Sciences (NCATS), 2011).
“And” between values parts separate entries of the source, which are not always exact repeats. Equal entries are not always repeated. The campaign covered roughly 390,000 compounds. About 17,000 (4.4%) were called active. Inconclusive results (about 8%) are left out. The call rests on the fitted dose curve; in most records, active means well fitted inhibition curve with a large enough effect; inconclusive means small, poorly fitted or top-dose-only effect; inactive means no such curve, though single readings can be large or run the other way. The entries come from a sample that favours actives as a whole.

molecular target: Lysine-specific demethylase 4A (Homo sapiens) (UniProt O75164); assay: qHTS Assay for Inhibitors of JMJD2A-Tudor Domain; conditions: AlphaScreen JMJD2A-Tudor / H3K4me3 peptide binding; series mostly up to 114 µM; activity change, negative = inhibition: at the top concentration; further: nearly all actives have a fitted effect of over 50% in size
Sequence (O75164 whole entry, looked up, the tested form may be a part): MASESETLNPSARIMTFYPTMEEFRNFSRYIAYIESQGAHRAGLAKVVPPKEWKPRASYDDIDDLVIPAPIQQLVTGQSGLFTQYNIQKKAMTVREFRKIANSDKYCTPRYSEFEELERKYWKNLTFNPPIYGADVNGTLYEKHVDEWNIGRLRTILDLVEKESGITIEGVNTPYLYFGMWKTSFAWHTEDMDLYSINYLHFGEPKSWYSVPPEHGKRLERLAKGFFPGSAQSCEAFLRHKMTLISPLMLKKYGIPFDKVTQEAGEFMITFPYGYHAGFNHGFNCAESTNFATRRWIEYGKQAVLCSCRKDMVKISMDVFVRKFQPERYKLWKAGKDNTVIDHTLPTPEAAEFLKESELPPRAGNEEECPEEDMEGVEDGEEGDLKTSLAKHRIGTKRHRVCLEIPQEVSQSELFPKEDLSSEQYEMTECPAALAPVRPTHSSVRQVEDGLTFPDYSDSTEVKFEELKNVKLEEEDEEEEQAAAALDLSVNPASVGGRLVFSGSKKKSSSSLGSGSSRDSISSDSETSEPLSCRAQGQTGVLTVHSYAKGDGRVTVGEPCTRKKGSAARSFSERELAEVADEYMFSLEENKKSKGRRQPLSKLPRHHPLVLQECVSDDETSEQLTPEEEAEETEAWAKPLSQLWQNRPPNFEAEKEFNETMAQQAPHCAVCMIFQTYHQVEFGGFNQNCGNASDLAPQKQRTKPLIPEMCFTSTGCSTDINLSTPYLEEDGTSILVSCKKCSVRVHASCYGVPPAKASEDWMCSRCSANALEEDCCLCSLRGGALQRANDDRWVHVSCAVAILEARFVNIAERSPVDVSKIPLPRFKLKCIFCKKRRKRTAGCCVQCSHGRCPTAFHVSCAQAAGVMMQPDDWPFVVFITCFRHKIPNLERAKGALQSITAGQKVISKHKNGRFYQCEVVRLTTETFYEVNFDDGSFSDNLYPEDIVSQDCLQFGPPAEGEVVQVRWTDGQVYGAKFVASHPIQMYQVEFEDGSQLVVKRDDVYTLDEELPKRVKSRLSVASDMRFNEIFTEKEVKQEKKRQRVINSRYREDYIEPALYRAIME
On the % scale 0 is the no-effect control and ±100 the full control effect; potency means the concentration at half of the fitted maximal effect.

SMILES	activity change, negative = inhibition	Potency
CCOc1ccc(NC(=O)C2CCN(S(=O)(=O)c3cc(-c4noc(C)n4)ccc3C)CC2)cc1	-2.67% (inactive)	–
C/C=C(/C)C(=O)Nc1cccc(C2=NOC3(C2)C[C@@H](C(N)=O)N(C(=O)C2(C)CC2)C3)c1 (some centres undefined)	-9.09% (inactive)	–
CCOc1ccccc1C(=O)NC1(C(F)(F)F)C(=O)Nc2c1c(=O)[nH]c(=O)n2-c1ccc(F)cc1 (centres undefined)	2.41% (inactive)	–
CCOC(=O)c1ccc(NC2Nc3cc(C)nn3S2)cc1 (centres undefined)	-23.3% (inactive)	–
O=c1[nH]c2ccccc2n2c(-c3ccccc3)nnc12	–	7.94 µM (active) and 5.62 µM (active)
COc1ccccc1NC(=O)C(=O)c1cc(C)n(-c2ccccc2F)c1C	-23.5% (inactive)	–
Cc1nn(-c2ccccc2)c(Cl)c1/C=N/NC(=O)c1nn(C)cc1[N+](=O)[O-]	15.2% (inactive)	–
COc1ccc(CCOC2OC(CO)C(OC(=O)/C=C/c3ccc(O)c(OC)c3)C(O[C@H]3O[C@@H](C)[C@H](O)[C@@H](O)[C@H]3O)C2O)cc1O (some centres undefined)	-23.8% (inactive)	–
Cc1ccc(NC(=O)CNCc2ccccn2)cc1S(=O)(=O)N(C)C	–	56.2 µM (active)
COC(=O)c1ccccc1NC(=O)c1ccc(COc2ccccc2Cl)o1	15.8% (inactive)	–
S=c1nc2ccccc2c2nc(-c3cccnc3)[nH]n12	-17.6% [at 11.4 µM] (inactive)	–
O=C(Nc1ccc(CN2CCOCC2)cc1)c1cc(Cl)ccc1Cl	8.97% (inactive)	–
CC(C)c1ccc(OCC(=O)N(Cc2ccc(N(C)C)cc2)C2CCS(=O)(=O)C2)cc1 (centres undefined)	–	44.7 µM (active)
COc1ccccc1Nc1c2c(nc3ccc(NC(=O)/C=C/c4cc(OC)c(OC)c(OC)c4)cc13)CCCC2	–	15.8 µM (active)
CCN(c1ccccc1)S(=O)(=O)c1ccc2[nH]c(=O)[nH]c2c1	–	56.2 µM (active)
Cc1ccc(NC(=S)N(Cc2ccco2)C(C)c2cccs2)cc1 (centres undefined)	-7.04% (inactive)	–
O=c1/c(=C/c2ccc(CNS(=O)(=O)c3ccccc3)o2)sc2n1CCN=2	-24.9% (inactive)	–
Cn1nnnc1Sc1ncnc2scc(-c3ccccc3[N+](=O)[O-])c12	-17.8% (inactive)	–
Nc1ccn(C2CC(O)C(CO)O2)c(=O)n1 (centres undefined)	-6.47% (inactive)	–
COc1cc(C2c3c(oc4ccccc4c3=O)C(=O)N2c2nc(C)c(C)s2)ccc1O (centres undefined)	-16.2% (inactive)	–
Cc1cccc(N2CCN(C(=O)c3cnc(N4CCCC4)nc3C)CC2)c1C	-5.3% (inactive)	–
COc1cc(C(=O)N(Cc2ccc(N(C)C)cc2)C2CCS(=O)(=O)C2)cc(OC)c1OC (centres undefined)	-6.11% [at 11.4 µM] (inactive)	–
O=C(O)CSc1nnc(-c2ccc3c(c2)OCO3)n1-c1ccccc1	-4.9% (inactive)	–
CCOc1ccc(N(CC)C(=O)C2CCN(S(=O)(=O)c3cccc4nonc34)CC2)cc1	-12.3% (inactive)	–
CCOc1cccc(/C=N/NC(=S)NCCN2CCOCC2)c1O	–	56.2 µM (active)

SMILES	activity change, negative = inhibition	Potency
COc1cc(C(=O)N2CCC(c3ccncc3)CC2)cc(OC)c1OC	8.67% (inactive)	–
COc1cccc(CNC(=O)CSc2c3c(nc4cc(Cl)ccc24)CCCC3)c1	0.331% (inactive)	–
COc1ccc2oc(=O)c(-c3cn4c(n3)sc3cc(OC)ccc34)cc2c1	-17% (inactive)	–
CCOC(=O)c1ccc(CSc2nnc3cc(C)c4ccccc4n23)cc1	-17.2% (inactive)	–
Cc1cccc(C2c3[nH]c4ccccc4c3CCN2C(=O)c2cc(-c3cccn3C)n[nH]2)n1 (centres undefined)	–	56.2 µM (active)
Cc1ccc(-n2ncc(C(=O)N(C)Cc3ccccc3)c2-n2cccc2)cc1	-24.5% (inactive)	–
NNc1nc2c(Cl)cccc2s1	–	63.1 µM (active)
COc1ccc(C(=O)NCCCN2CCOCC2)cc1Br	-4.92% (inactive)	–
CCOc1ccc(NC(=O)Cn2cc(C(=O)c3ccc(C)cc3)c(=O)c3cc4c(cc32)OCCO4)cc1	-20.5% (inactive)	–
Cc1cc(/C=C(/C#N)C(=O)Nc2ccc(Cl)cc2)c(C)n1-c1cccnc1	-11.6% (inactive)	–
Clc1ccc(-n2nnnc2CN2CCCCC2)cc1Cl	6.72% (inactive)	–
CCOC(=O)c1ccc(N2C(=O)c3[nH]nc(-c4ccccc4)c3C2c2ccc(C(C)C)cc2)cc1 (centres undefined)	-35.3% (inactive)	–
COc1cc(F)c(S(=O)(=O)N2CCCN(S(=O)(=O)c3ccc(N)cc3)CC2)c(F)c1	-14.3% (inactive)	–
CC(C)(C)OC(=O)N1CCC(c2c(C(=O)NCCc3ccsc3)cnn2-c2ccc(F)cc2F)CC1	-30.7% (inactive)	–
Cc1c(NC(=O)Nc2ccc(F)c(Cl)c2)c(=O)n(-c2ccccc2)n1C	11.3% (inactive)	–
CCCSc1ncc(Cl)c(C(=O)Nc2sc3c(c2C(=O)NCCOC)CCCC3)n1	-20.1% (inactive)	–
COc1cccc(CNC(=O)CN2C(=O)CCc3cc(S(=O)(=O)N4CCOCC4)ccc32)c1	-9.6% (inactive)	–
COc1cc(CNCc2ccc(OC)c3ccccc23)cc(OC)c1OC	–	25.1 µM (active)
COc1ccc(CC(=O)NCC(=O)N/N=C/c2cc(Br)ccc2OC)cc1	-17.2% (inactive)	–
COc1ccc(Cl)cc1NC(=O)CSc1nc2ccccc2c2nc(-c3ccccc3)nn12	-16.3% (inactive)	–
C/C(=N/NC(=O)CC(=O)N/N=C(\C)c1ccc([N+](=O)[O-])cc1)c1ccc([N+](=O)[O-])cc1	-23.1% (inactive)	–
CCc1ccc(-c2cc(C(=O)NN3CCN(C)CC3)c3ccccc3n2)cc1	-24.1% (inactive)	–
COc1ccc(OCCCCN2CCC(C)CC2)cc1	–	20 µM (active)
Cc1ccc(S(=O)(=O)N/N=C\c2cc3c(cc2[N+](=O)[O-])OCO3)cc1	-19% (inactive)	–
Cc1cc2c(cc3c(SCc4nc(-c5ccccc5)oc4C)nnc(C)n32)o1	-10.6% (inactive)	–

SMILES	activity change, negative = inhibition	Potency
Cc1ccc(C)c(S(=O)(=O)c2nnn3c2nc(N2CCOCC2)c2sccc23)c1	4.4% (inactive)	–
Cc1cccc(NC(=O)CSCC(=O)Nc2nnc(C3CC3)s2)c1	-2.27% (inactive)	–
CCOC(=O)C1(CCOc2ccccc2)CCN(Cc2cc(OC)cc(OC)c2)CC1	-11.6% (inactive)	–
CCC(C(=O)Nc1cccc(Cl)c1C)n1nc(-c2ccc(C)cc2)ccc1=O (centres undefined)	1.57% (inactive)	–
CN1C2CCC1CC(NC(=O)c1ccc([N+](=O)[O-])cc1)C2 (centres undefined)	-6.06% (inactive)	–
Cc1c(C)n2c(SCC(=O)NC3CCCC3)nnc2[nH]c1=O	–	14.1 µM (active)
Cc1ccc(CNC(=O)CSc2c3c(nc4cc(Cl)ccc24)CCCC3)cc1	-3.31% (inactive)	–
Cc1cccc(NC(=O)c2cccc(S(=O)(=O)N3CCCC3)c2)n1	2.07% (inactive)	–
CCN(CC)CCNc1ncnc2c1cnn2-c1cc(Cl)ccc1C	-26.6% (inactive)	–
Cc1ccccc1CNC(=O)C(=O)NCC(c1cccs1)S(=O)(=O)c1cccs1 (centres undefined)	-14.3% (inactive)	–
C/C(=N\NC(=O)c1ccccc1F)c1ccccn1	–	35.5 µM (active)
CC(C)(C)C1C/C(=C/c2ccco2)C(=O)/C(=C/c2ccco2)C1 (centres undefined)	–	31.6 µM (active)
Cc1ccccc1CN1CCC(CNC(=O)c2c(C)oc3ncnc(N4CCCCC4)c23)CC1	-10% (inactive)	–
COc1ccc(-c2cc(-c3ccccc3)nc3c2COc2ccc(Cl)cc2-3)cc1	7.09% (inactive)	–
Cc1ccc(CNC(=O)CCNS(=O)(=O)c2ccc3c(c2)oc(=O)n3C)cc1	-5.3% (inactive)	–
Cc1cc(C)cc(NC(=O)CCCc2nc(-c3ccccc3Cl)no2)c1	-3.97% (inactive)	–
Cc1ccc2nc(COc3cccc(NC(=O)c4ccccc4Cl)c3)cc(=O)n2c1	0% (inactive)	–
CC(C)n1c(-c2ccncc2)n[nH]c1=S	–	22.4 µM (active)
CCOc1ccc(CCNC(=O)c2csc3c2CCCCC3)cc1	-11.6% (inactive)	–
CCCN(CCC)CCCNC(=O)Cn1ncc2c3ccccc3n(Cc3ccccc3)c2c1=O	-10.4% (inactive)	–
CCNCCC(=O)N1c2ccccc2Sc2ccc(NC(=O)OCC)cc21	-7.81% (inactive)	–
O=C1CSC(=S)N1c1ccc(O)cc1	-1.99% (inactive)	–
COc1ccccc1-n1c(=S)[nH]c2c(sc(=S)n2-c2ccc(C)cc2C)c1=O	–	50.1 µM (active)
CCOC(=O)c1cccc(NC(=O)C(Cc2ccccc2)NS(=O)(=O)c2cccc3nsnc23)c1 (centres undefined)	-25.7% (inactive)	–
COc1cc(CNCCSc2nnnn2C)ccc1OCc1c(F)cccc1Cl	-14.2% (inactive)	–

SMILES	activity change, negative = inhibition	Potency
Cc1ccc2c(=O)c(C(=O)c3ccc(F)cc3)cn(CC(=O)NC3CCCCC3)c2n1	-17.2% (inactive)	–
CCOc1c(Br)cc(/C=C2\C(=O)N(CCC#N)N=C2C)cc1OC	-2.14% (inactive)	–
COc1cccc(CC(=O)OCC(=O)NCc2ccc3c(c2)OCO3)c1	-5.52% (inactive)	–
COc1cc(NS(=O)(=O)c2ccc(NC(=S)NC(=O)c3ccccc3)cc2)nc(OC)n1	-19.8% (inactive)	–
COc1ccc(Cl)cc1NC(=O)C(C)Sc1nc2c(c(=O)[nH]1)CCCC2 (centres undefined)	-10.9% (inactive)	–
COc1ccc(CNC(=O)c2cc3cccc(OC)c3oc2=O)cc1	-2.61% (inactive)	–
Cc1ccc(S(=O)(=O)N2CCN(S(=O)(=O)N3CCOCC3)CC2)cc1	-9.43% (inactive)	–
O=C(Cc1ccccc1)Nc1ccc(NC(=O)c2cccnc2)cc1	-11% (inactive)	–
Cc1cc(=O)c2cc(C(=O)Nc3cccc(C)c3C)ccc2[nH]1	-3.31% (inactive)	–
Cc1ccccc1OCCSc1nc2ccc(NC(=O)c3ccco3)cc2s1	-9.93% (inactive)	–
Cc1c(Cl)c([N+](=O)[O-])nn1Cc1ccc(C(=O)N/N=C\c2cc(Cl)ccc2O)o1	-25.2% [at 57.1 µM] (inactive)	–
COc1ccc(C(=O)CSc2n[nH]c(N)n2)cc1	–	56.2 µM (active)
COc1ccc(-c2nn3c(-c4ccc(OC)cc4)nnc3c3ccccc23)cc1	5.15% (inactive)	–
Cc1ccc(S(=O)(=O)NCCCn2ccnc2)cc1C(=O)NC(C)C	-4.42% (inactive)	–
Cc1ccc2[nH]cc(CCNC(=O)C3CCCCC3)c2c1	-6.31% (inactive)	–
O=C(NCCc1ccccc1)c1ccc2c(c1)N(Cc1ccc(F)cc1)C(=O)c1ccccc1S2(=O)=O	-2.36% (inactive)	–
CCOC(=O)Cc1ccc(NC(=O)Nc2c[nH]c(=O)[nH]c2=O)cc1	-8.28% (inactive)	–
O=C(OCc1cc(=O)n2nc(C3CC3)sc2n1)c1ccccc1Cl	-14% (inactive)	–
COc1ccc(-c2nnc(SCC(=O)Nc3ccccc3C)o2)cc1OC	-5.3% (inactive)	–
O=C(CSc1nnc(-c2ccncc2)n1-c1ccccc1)Nc1ccc(Cl)c(Cl)c1	-4.17% (inactive)	–
Cc1cccc(-n2cnc(C(=O)NNC(=S)Nc3ccccc3)c2)n1	–	35.5 µM (active)
CCOCCCn1c(SCC(=O)Nc2ccc(CC)cc2)nc2ccccc2c1=O	9.33% (inactive)	–
CN(Cc1ccccc1)C(=O)CCS(=O)(=O)c1cc(Br)cc2c1N(C(=O)C1CC1)CC2	-17.8% (inactive)	–
COc1ccc(NC(=O)C2C3C=CC(C3)C2C(=O)NCc2ccccn2)c(OC)c1 (centres undefined)	–	50.1 µM (active)
